Autophagy mod: modulators of autophagy. calls only at 10 µM (by protocol). AID 463193. MEF GFP-LC3 puncta imaging; test concentration mostly 10 µM. hit rate 0.98% among 190,000;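 active = percentage of spot-positive cells more than 3 SD above its plate mean, without a fluorescence outlier flag or 80% toxicity; inconclusive = no clear call, values can overlap the other calls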;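 note: spot-positive cell cutoff set from DMSO-treated cells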
Insulin prom up: MIN6 insulin promoter up-regulation; AID 1625; hit rate 0.3% among 190,000; z-score at 5 µM; MIN6 insulin promoter-GFP reporter, high-content imaging; hits give high values;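 active = z-score above 3 at 5 µM with at least 500 cells counted in the well; inconclusive = wells under 500 cells, flagged as cytotoxic or low count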
eIF4E-4G inh: eIF4E/eIF4G interaction inhibition in translation initiation; hit rate 0.37% among 220,000; TR-FRET eIF4E-eIF4GI(517-606) binding, 2 h; inhibition, % at 21.7 µM;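 active = inhibition above about 30%, limit read from the data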;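 note: 0% = full FRET control wells and 100% = background wells lacking eIF4GI fragment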
PERK inhibitor: human PERK inhibition, primary cell-based screen | inhibition, % at 5.6 µM | CHO PERK-DD fusion, SEAP luminescence translation reporter | Q9NZJ5 | hit rate 0.17% among 220,000;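 active = inhibition above the mean inhibition of all tested compounds plus 3 SD, set separately per screening campaign, cut at about 2.9% in these data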;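 note: PERK kinase domain activated by AP20187 dimerizer at 100 nM; 0% = DMSO with dimerizer and 100% = rapamycin at 8.4 µM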
Target sequence (Q9NZJ5 whole entry, looked up, the tested form may be a part): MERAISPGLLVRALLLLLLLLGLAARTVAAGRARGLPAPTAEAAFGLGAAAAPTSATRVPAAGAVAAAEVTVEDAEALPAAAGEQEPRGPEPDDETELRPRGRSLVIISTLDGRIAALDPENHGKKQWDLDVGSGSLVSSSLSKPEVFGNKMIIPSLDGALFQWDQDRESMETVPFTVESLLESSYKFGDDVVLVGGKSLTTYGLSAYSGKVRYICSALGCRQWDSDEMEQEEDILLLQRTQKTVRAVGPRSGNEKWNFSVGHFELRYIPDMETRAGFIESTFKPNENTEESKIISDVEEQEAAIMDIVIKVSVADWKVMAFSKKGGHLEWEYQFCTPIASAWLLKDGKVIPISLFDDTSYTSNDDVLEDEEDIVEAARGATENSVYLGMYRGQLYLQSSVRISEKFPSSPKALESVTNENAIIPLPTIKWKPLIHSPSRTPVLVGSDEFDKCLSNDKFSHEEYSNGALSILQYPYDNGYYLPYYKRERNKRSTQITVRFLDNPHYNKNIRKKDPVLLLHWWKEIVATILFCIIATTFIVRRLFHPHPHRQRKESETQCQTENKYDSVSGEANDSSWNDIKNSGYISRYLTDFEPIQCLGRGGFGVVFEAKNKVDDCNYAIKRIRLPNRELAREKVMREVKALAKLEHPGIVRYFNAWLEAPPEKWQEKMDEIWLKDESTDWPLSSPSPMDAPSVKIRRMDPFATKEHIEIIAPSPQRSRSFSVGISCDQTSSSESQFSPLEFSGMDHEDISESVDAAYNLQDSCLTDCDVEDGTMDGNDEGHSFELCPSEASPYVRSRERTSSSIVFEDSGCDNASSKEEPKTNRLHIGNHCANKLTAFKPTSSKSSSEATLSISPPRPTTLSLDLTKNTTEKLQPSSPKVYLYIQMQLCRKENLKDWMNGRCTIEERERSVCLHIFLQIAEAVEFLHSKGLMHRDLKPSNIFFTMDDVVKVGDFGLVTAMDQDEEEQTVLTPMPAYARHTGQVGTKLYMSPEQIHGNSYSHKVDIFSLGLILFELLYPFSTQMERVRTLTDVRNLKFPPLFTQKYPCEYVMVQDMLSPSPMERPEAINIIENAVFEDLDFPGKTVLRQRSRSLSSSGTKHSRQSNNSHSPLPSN
INS promoter inh: TRM-6 insulin promoter activity inhibition; hit rate 0.9% among 130,000; TRM-6 cells (human fetal islet line), insulin promoter-eGFP reporter, imaging; reporter expression induced with tamoxifen; inhibition, % at 2 µM;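 active = inhibition above the mean plus 3 SD, with well images judged a real hit on visual review, cut at about 60% in these data, passing the limit was not always enough; inconclusive = inhibition over the cutoff but images rejected on review; inactive = inhibition not above the cutoff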
The depositor's hits bear a star; i = inactive; ? = inconclusive; · = no result shown; + = active, no number; [ ] = another dose, or the depositor's remark. Compounds with a hit are over-represented: about 2% of the library has one in this group of screens.

SMILES	Autophagy mod	Insulin prom up	eIF4E-4G inh	PERK inhibitor	INS promoter inh
Cc1cccc(OCCCC(=O)Nc2nc3ccccc3[nH]2)c1	+	0.09	-2.4	-0.7	-27.3
COc1ccc(CN2CCNC(=O)C2CC(=O)NCCC2=CCCCC2)cc1OC (centres undefined)	i	-0.34	-3.8	0.5	·
Cc1cc(C)c(C)c(C(=O)CSc2nnc(-c3ccc4[nH]c(C)c(C)c4c3)o2)c1C	+	-0.93	5.1	0.7	-7.0
Cc1cc(NC(=O)Cn2ccsc2=N)c([N+](=O)[O-])cc1C	i	-0.14	-4.7	0.7	-66.7
CN(C)c1ccc(/C=c2/sc3n(c2=O)NC2(c4ccccc4)N(C)C(=O)N(C)C2(c2ccccc2)N=3)cc1 (centres undefined)	i	1.75	3.7	-0.7	-93.8
O=C1C(=O)N(CCc2c[nH]c3ccccc23)C(c2cccnc2)/C1=C(/O)c1ccccc1 (centres undefined)	i	0.93	2.5	-0.4	0.0
Nc1nc(SCc2ccc(Cl)cc2Cl)nc2nc3c(cc12)CCCC3	+	0.64	20.9	2.8	-51.6
C=CCn1c(SCC(=O)NCc2ccc3c(c2)OCO3)nnc1-c1cccnc1	i	0.44	-0.7	0.9	76.5*
O=C(Nc1ccc(S(=O)(=O)Nc2ncccn2)cc1)c1ccc2ncsc2c1	·	-0.11	51.4*	2.9*	·
CN1CCN(NC(=O)Nc2cccc(Cl)c2Cl)CC1	+	-0.89	3.2	-0.1	41.2
COc1ccc(C(=O)NCCCc2nc3ccccc3n2Cc2ccccc2C)cc1OC	+	-0.56	-0.4	-0.3	-23.8
Cc1ccc(NC(=O)c2ccc3c(c2)C(=O)N(Cc2cccnc2)C3=O)c(C)c1	i	-0.2	-1.1	0.5	·
O=C(O)c1csc(-n2nc(-c3ccccc3)cc2C(F)(F)F)n1	i	0.19	0.4	0.0	·
c1ccc(-c2nc(-c3ccncc3)n[nH]2)nc1	·	·	54.5*	-0.2	·
Cc1ccccc1OCC(O)Cn1c(NCCN(C)C)nc2c1c(=O)n(C)c(=O)n2C (centres undefined)	i	-0.45	1.2	-0.6	·
O=C(CN(Cc1ccco1)C(=O)c1ccccc1)Nc1ccc(Cl)c(Cl)c1	i	0.09	1.6	-0.1	-33.3
O=C(CSc1nnc(-c2cccnc2)n1Cc1ccco1)NCc1ccc2c(c1)OCO2	i	-1.07	2.8	0.1	-284.6
Cc1sc2nc(SCC(=O)NCc3cccs3)[nH]c(=O)c2c1C	i	0.23	3.7	1.0	90.9*
COC(=O)CCSCC(=O)N1N=C(c2ccc(Br)cc2)CC1c1cccc(OC)c1OC (centres undefined)	i	-1.25	-4.9	0.1	-386.7
Cc1cc(C)c2nc(N3CCC(C(=O)NCCCN4CC(C)CC(C)C4)CC3)sc2c1 (centres undefined)	+	-0.31	3.2	0.0	-63.0
CCN/C=C(\C#N)S(=O)(=O)c1ccc(Br)cc1	·	0.62	0.3	0.9	·
c1cnc2ccc(C(c3nnnn3C3CCCCC3)N3CCN(C4CCCCC4)CC3)cc2c1 (centres undefined)	+	·	·	-1.0	60.0
CC(NC(=O)CCC(=O)c1ccc(F)cc1)C1CC2CCC1C2 (centres undefined)	i	-0.32	-3.8	-0.5	·
COc1ccc(-n2cc3c(-c4cccc(Br)c4)nnc(C)c3n2)cc1	+	-0.93	-17.1	-1.5	-10.7
CC(=O)c1ccc(N2CCN(C(=O)c3cccc(Oc4ccccc4)c3)CC2)cc1	+	-0.4	4.4	-0.9	50.0
SMILES	Autophagy mod	Insulin prom up	eIF4E-4G inh	PERK inhibitor	INS promoter inh
COc1cccc(OCCn2cc(/C=N/NC(=O)c3ccncc3)c3ccccc32)c1	+	-0.06	4.2	-1.1	36.7
CCCCNC(=O)CSc1nc2cc3c(cc2c(=O)n1CCC(=O)NCCc1ccc(OC)c(OC)c1)OCO3	i	-0.66	1.7	1.5	40.5
N#Cc1ccc(-c2ccccc2)nc1SCC(=O)c1cccc(Cl)c1	+	·	-1.8	0.4	-66.7
CC(C(=O)N1c2ccc(F)cc2CCC1C)N1C(=O)c2ccccc2C1=O (centres undefined)	i	·	-7.0	-0.2	-7.9
O=S(=O)(Nc1ccccc1N1CCCCC1)c1ccc(F)cc1	·	0.1	0.5	3.2*	·
CCOc1ccccc1OCCCCCc1c(C)n[nH]c1C	i	-3.04	46.7*	0.0	·
Cc1c(OC(=O)c2ccc([N+](=O)[O-])cc2)c2c(c[n+]1C)COC(C)(C)OC2	i	0.45	40.5*[fluorescence artefact?]	1.0	11.4
CCN(CC)C(=O)C(=O)c1ccn(-c2c(C)csc2C(=O)OC)c1	i	·	0.6	0.6	23.8
C=CCNc1c2c(nc3nnnn13)CCCC2	i	-0.25	-1.3	1.7	14.3
Cc1cc(/C=C(\C#N)C(=O)OCC(=O)Nc2ccc(OC(F)F)cc2)c(C)n1CC(C)C	i	1.33	3.9	0.2	30.0
Cc1cc(C)cc(-n2c(=O)c3sccc3n(CC(=O)NCc3ccco3)c2=O)c1	i	4.64*	4.3	-0.8	·
Cc1nnc(NC(=O)c2oc3cc(C)c(C)cc3c2C)s1	+	0.55	4.2	1.4	·
Clc1ccc(OCCn2cnc(Cl)c2Cl)cc1	·	0.02	-2.0	1.7	·
COc1ccc(-c2ccc(S(=O)(=O)NCC3CCCO3)cc2)cc1 (centres undefined)	i	0.08	7.7	0.3	21.4
Cc1ccc(NC(=O)CN2C(=O)S/C(=C/c3ccc(-c4cccc(C(=O)O)c4)o3)C2=O)cc1	i	-0.37	43.4*	-0.1	·
COc1ccc(C2=NOC(C(=O)NCc3cccs3)C2)cc1OC (centres undefined)	i	-0.81	-4.1	0.1	·
Clc1ccc2c(NCc3ccccn3)ncnc2c1	i	0.84	1.0	0.3	71.4
CC(C)CC(=O)N1CCC(N2CCN(c3ccccc3)CC2)CC1	i	-0.17	50.2*	0.8	-10.0
CCc1nc2c(c(SC)nn2-c2ccccc2)c(N)c1C(=O)OC	i	-1.32	-0.1	-0.5	·
Cc1cc(C)cc(NC(=O)CCn2cnc3cc(C)c(C)cc32)c1	i	-1.23	-0.8	-0.2	-20.0
CN1CCN(c2ccc(NC(=O)c3ccc(-c4ccc(Br)cc4)o3)cc2)CC1	+	1.01	12.3	0.9	26.3
CCSc1nnc(NC(=O)[C@H](C)NC(=O)c2ccccc2Cl)s1	i	0.42	2.3	-0.5	·
CCN1/C(=C/c2cc[n+](CCCS(=O)(=O)[O-])c3ccccc23)Sc2ccccc21	i	6.08*	3.3	0.6	·
O=C(CSc1n[nH]c(-c2ccco2)n1)Nc1sc2c(c1C(=O)Nc1ccccc1)CCCC2	i	-0.03	-14.7	0.3	-185.0
O=C1CN(C(=O)c2cc3ccccc3oc2=O)C(c2ccc(F)cc2)c2cc(F)ccc2N1 (centres undefined)	i	0.85	0.6	0.2	-4.8
COc1ccc2nc(N/C(N)=N/C(=S)Nc3cccc(C)c3)nc(C)c2c1	i	-0.81	0.7	-1.2	·
COC(=O)c1ccc(Oc2nc(C(N)=O)cc(-c3ccccc3)n2)cc1	i	·	-17.6	0.4	61.1*
O=C(O)c1ccc(CS(=O)c2cccc(C(F)(F)F)c2)o1 (centres undefined)	i	·	-0.3	3.7*	·
COc1ccccc1-c1nnc(Nc2nc3c(OC)cccc3s2)o1	i	·	-2.4	-1.2	-69.2
Cc1cc(F)ccc1NC(=O)C1CCCO1 (centres undefined)	i	1.57	3.6	1.4	·
